In PubChem BioAssay AID1567 (National Center for Advancing Translational Sciences (NCATS), 2009):
Records with an inconclusive call do not appear. A call without a number means that no potency is given here. Calls of active or inactive are those of the source. Calls come from the whole dose curve; as a rule, active = well fitted inhibition curve with a large enough effect; inconclusive = small, poorly fitted or top-dose-only effect, or effect the other way; inactive = no such curve, though single readings can be large or run the other way.

Target: Thyroid hormone receptor beta (Homo sapiens) (UniProt P10828)
Test: Cell-based Gene Reporter Secondary Assay to Characterize qHTS Inhibitors of the Interaction of Thyroid Hormone Receptor and Steroid Receptor Coregulator 2
Description: NIH Molecular Libraries Probe Production Network [MLPCN] NIH Chemical Genomics Center [NCGC] MLPCN Grant: DK058080 Assay Provider: R. Kip Guy, St. Jude Children's Research Hospital NCGC Assay Overview: Thyroid receptor (TR) regulates many homeostatic processes including basal metabolism, cardiovascular function, body weight, and lipid trafficking. TR modulators are potential therapeutics for obesity and hyperlipidemias but current thyroid analogs have undesirable side effects, particularly cardiac stimulation. This secondary assay characterized selected actives identified in the qHTS for Inhibitors of the Interaction of Thyroid Hormone Receptor and Steroid Receptor Coregulator 2. The human follicular thyroid carcinoma cell line WRO (kindly provided by Dr. M. D. Ringel) stably expresses TRbeta and a luciferase reporter gene fused to TR response element. The addition of T3 ligand elevates expression of the TRE luciferase reporter. This assay measures the transcriptional activity of compounds.
NCGC Assay Protocol Summary: Cells were maintained in RPMI 1640 culture medium supplemented with 10% heat-inactivated FBS, 0.33 mg/ml hygromycin, 0.33 mg/ml geneticin, 50 units/ml penicillin, 50 ug/ml streptomycin. […] Following incubation, plates were equilibrated at ambient temperature for 30 min, 30 ul of Bright-Glo (Promega) was added and luminescence was detected by an EnVision (PerkinElmer).

Thyroid hormone receptor beta (Homo sapiens), sequence (P10828 whole entry, looked up): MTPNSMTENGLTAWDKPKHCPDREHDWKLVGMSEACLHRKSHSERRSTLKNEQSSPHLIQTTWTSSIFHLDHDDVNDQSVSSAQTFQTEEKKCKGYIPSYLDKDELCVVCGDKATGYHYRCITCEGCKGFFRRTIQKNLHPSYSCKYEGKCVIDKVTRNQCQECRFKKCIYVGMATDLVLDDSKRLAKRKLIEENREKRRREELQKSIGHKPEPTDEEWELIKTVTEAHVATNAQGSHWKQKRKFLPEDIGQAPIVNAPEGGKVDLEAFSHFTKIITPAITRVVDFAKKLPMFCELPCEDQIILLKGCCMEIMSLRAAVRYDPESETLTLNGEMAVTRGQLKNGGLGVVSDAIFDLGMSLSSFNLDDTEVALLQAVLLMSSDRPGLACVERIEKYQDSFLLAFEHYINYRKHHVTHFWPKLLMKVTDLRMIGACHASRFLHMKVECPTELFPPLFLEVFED

## COP(=S)(OC)Oc1ccc([N+](=O)[O-])cc1
  Potency: 3.98 µM (active)

## CCCCCn1c(N)c(C(=O)NCc2cccs2)c2nc3ccccc3nc21
  Potency: inactive
